For test [1], the target named is Aldehyde dehydrogenase, mitochondrial (Homo sapiens) (UniProt P05091). Put plainly: qHTS for Inhibitors of the Aldehyde Dehydrogenase Family (ALDH2) Primary screen (AID 2061308). Further: nearly all actives have a fitted effect of over 55% in size.
Test [2] addresses Retinaldehyde dehydrogenase 3 (Homo sapiens) (UniProt P47895). Put plainly: qHTS for Inhibitors of the Aldehyde Dehydrogenase Family (ALDH1A3) Primary screen (AID 2061315). For orientation: In qHTS, concentration-response curves come from the screen itself.

Records with an inconclusive call do not appear. A call without a number means that no potency is given here. The source made the active and inactive calls. The call rests on the fitted dose curve; in most records, active means well fitted curve in the direction sought with a large enough effect; inconclusive means small, poorly fitted or top-dose-only effect, or another doubt; inactive means no such curve, though single readings can be large; an effect the other way counts as inactive or inconclusive.

Take `Cc1ccc(-c2ccc(=O)n(CC(=O)N(C)CCc3ccco3)n2)cc1`: the Potency entry in test [1] and in test [2] was “inactive” each time.
On to `O=[N+]([O-])c1ccccc1-c1nc(NCc2ccc(-c3cccnc3)cc2)c2ccccc2n1`, for which the Potency entry in test [1] and in test [2] was “inactive” in each case.
Take `O=C(Nc1ccc2ccccc2c1)Nc1nnc(-c2ccc(Cl)cc2Cl)s1`: the Potency result in test [1] and in test [2] was “inactive” in each case.
Turning to `CC1=C(C(=O)Nc2nc3ccccc3s2)C(c2[nH]ncc2Cl)N=C(Nc2nc3ccccc3o2)N1` (stereo unspecified), the Potency result in test [1] and in test [2] was “inactive” throughout.
As to `O=C(O)c1cccc2c1C(=O)N(c1ccccc1)C2`, the Potency result in test [1] and in test [2] was “inactive” in each case.
Consider `O=S(=O)(Nc1ccccc1)c1ccc(O)c2ncccc12`, for which the Potency result in test [1] and in test [2] was “inactive” throughout.
Turning to `O=C(NCCc1nc2ccccc2n1CCOc1cc(F)ccc1F)C1CCCCC1`, the Potency result in test [1] and in test [2] was “inactive” each time.
With `CC(C)=CCCC1(C)C2CCC1(C)C(O)C2` (stereo unspecified), the Potency entry in test [1] and in test [2] was “inactive” each time.
On to `COc1ccc(NS(=O)(=O)c2ccccc2C(=O)O)cc1`, for which the Potency result in test [1] and in test [2] was “inactive” in each case.
As to `Cc1ccc(S(=O)(=O)Nc2ccncc2C(=O)Nc2nc(-c3ccccc3)cs2)cc1`, the Potency result in test [1] and in test [2] was “inactive” each time.
Turning to `CCOc1ccc(CCNC(=O)c2cccs2)cc1OCC`, the Potency result in test [1] and in test [2] was “inactive” each time.
Regarding `Cc1ccc(C(=O)Nc2ccc(N3CCCCC3)cc2)cc1`, the Potency entry in test [1] and in test [2] was “inactive” each time.
Consider `COc1cccc(N2C(=O)c3ccccc3C2=O)c1`, for which the Potency entry in test [1] and in test [2] was “inactive” in each case.
Take `CC[C@@H]1C(=O)O[C@]23C=C[C@@H]4C(C(=O)OC)=CO[C@H](O[C@@H]12)[C@@H]43`: the Potency entry in test [1] and in test [2] was “inactive” in each case.
In the case of `Cc1ccc(-c2cc(C(=O)Nc3ccc(C#N)cc3)c3ccccc3n2)cc1C`, the Potency entry in test [1] and in test [2] was “inactive” throughout.
In the case of `Cc1cc(C)nc(NC(=S)N2CCN(c3nccc4ccsc34)CC2)c1`, the Potency result in test [1] and in test [2] was “inactive” each time.
As to `Cc1ccc(OCCn2c(CCNC(=O)C3CC3)nc3ccccc32)cc1`, the Potency entry in test [1] and in test [2] was “inactive” throughout.
For `Cc1cccc(CNc2ccnc(-c3ccccc3F)n2)c1`, the Potency entry in test [1] and in test [2] was “inactive” each time.
Regarding `O=C(Cn1cc(CN(Cc2ccccc2)Cc2ccccc2)nn1)Nc1cc(C(F)(F)F)ccc1Cl`, the Potency result in test [1] and in test [2] was “inactive” each time.
With `CC(C)(C)OC(=O)CC(=O)NNC(=O)c1nc2ccccc2[nH]1`, the Potency result in test [1] and in test [2] was “inactive” each time.
Regarding `N#Cc1cc(NC(=O)Nc2cccc(-c3ccncc3)n2)ccc1Cl`, the Potency result in test [1] and in test [2] was “inactive” in each case.
Take `O=C(CSc1ncnc2sc3c(c12)CCCCC3)NCc1ccco1`: the Potency result in test [1] and in test [2] was “inactive” in each case.
With `O=S(=O)(c1ccc2c(c1)OCCO2)N1CCN(S(=O)(=O)c2cc(F)ccc2F)CC1`, the Potency entry in test [1] and in test [2] was “inactive” throughout.
As for `COC(=N)c1nc2ccc3ncnc(Nc4ccc(F)cc4Br)c3c2s1`, the Potency result in test [1] and in test [2] was “inactive” in each case.
Take `CC(=O)Nc1sc2c(c1-c1cccnc1)CCNC2`: the Potency entry in test [1] and in test [2] was “inactive” in each case.
Take `N#Cc1c(Oc2ccc(F)c(NC(=O)Cc3cccc(C(F)(F)F)c3)c2)ccc2nc(NC(=O)C3CC3)sc12`: the Potency result in test [1] and in test [2] was “inactive” throughout.
As to `Cc1cc2c(s1)c1cnn(Cc3ccc(C(=O)O)cc3)c(=O)c1n2C`, the Potency entry in test [1] and in test [2] was “inactive” throughout.
With `C=C1C(=O)OC2/C=C(\COC(C)=O)CC/C=C(\C=O)CC(OC(=O)C(C)CC)C12` (stereo unspecified), the Potency entry in test [1] and in test [2] was “inactive” each time.
Regarding `Cc1cc(C)nc(NC(=S)N2CCN(c3ccc(S(C)(=O)=O)cc3F)CC2)c1`, the Potency entry in test [1] and in test [2] was “inactive” throughout.
For `O=C(/C=C/c1c(F)c(F)c(F)c(F)c1F)Nc1cccc([S+](=O)([O-])Nc2ccccc2F)c1`, the Potency entry in test [1] and in test [2] was “inactive” throughout.
As for `COc1ccc(OC)c(-c2nnc3n2N=C(c2ccccc2OC)CS3)c1`, the Potency entry in test [1] and in test [2] was “inactive” each time.
As for `Cc1cncc(NC(=S)N2CCN(c3cccc(C(F)(F)F)c3)CC2)c1`, the Potency entry in test [1] and in test [2] was “inactive” in each case.
`COc1ccc(C2Nc3ccccc3C(=O)N2Cc2ccccc2)cc1COc1c(C)cc(NC(C)=O)cc1C` (stereo unspecified): the Potency entry in test [1] and in test [2] was “inactive” each time.
For `N=c1c2c(ccn1CCCc1ccccc1)Oc1ccc3ccccc3c1C2c1ccccc1` (stereo unspecified), the Potency result in test [1] and in test [2] was “inactive” each time.
Turning to `Cc1cc(C)nc(NC(=S)N2CCN(c3ccc([N+](=O)[O-])cc3Cl)CC2)c1`, the Potency result in test [1] and in test [2] was “inactive” each time.
Take `FC(F)Oc1ccc(C2=Nn3c(nnc3-c3ccccc3Cl)SC2)cc1OCC1CC1`: the Potency entry in test [1] and in test [2] was “inactive” in each case.
Take `CC(=O)Nc1sc2c(c1-c1ccccc1)CCNC2`: the Potency entry in test [1] and in test [2] was “inactive” each time.
With `C[S+](=O)([O-])c1ccc(-c2ccc(=O)n(CC(=O)NCCc3ccccc3)n2)cc1`, the Potency entry in test [1] and in test [2] was “inactive” in each case.
For the molecule `CCOc1ccc(NC(=O)Nc2ccc(-c3nc4ccccc4[nH]3)cc2)cc1`, the Potency result in test [1] and in test [2] was “inactive” in each case.
As to `N#Cc1ccc(C(=O)NCC(=O)OC(C(=O)Nc2cc(C(F)(F)F)ccc2Cl)c2ccccc2)cc1` (stereo unspecified), the Potency entry in test [1] and in test [2] was “inactive” in each case.
On to `Cc1ccc(OCCn2c(CCNC(=O)/C=C/c3cccc(Br)c3)nc3ccccc32)cc1`, for which the Potency entry in test [1] and in test [2] was “inactive” throughout.
As to `Cc1ccc(S(=O)(=O)Nc2cccc(C(=O)Nc3nc(-c4ccccc4)cs3)c2Cl)cc1`, the Potency entry in test [1] and in test [2] was “inactive” throughout.
Consider `CCCn1c(C)nc2c(N(CCN(C)C)Cc3ccccc3)nc(C)nc21`, for which the Potency result in test [1] and in test [2] was “inactive” throughout.

The record behind these values is PubChem BioAssay (NCATS).
